Results on five compounds are retold here after PubChem BioAssay.

Results filed as inconclusive are left out. The source made the active and inactive calls.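 Rule for the calls, unless noted: active = cell viability at or below a set limit in both duplicate runs, the limit being the all-compound median minus 4 SD (cut at about 23% in these data, passing the limit was not always enough); inconclusive = no clear call, values can overlap the other calls; inactive = the rest.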

A short description of test [1]: Her2 expression decrease, cell viability multiplex – SKBR3 breast tumor cells, AlphaScreen, ATP viability, primary screen (AID 461;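 active = Her2 level under about 52% in both replicate screens, with viability over 70% of control, limit read from the data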;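 for Her2 level: lower value means less Her2 protein in the cells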;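 for viability: percent of carrier control wells set as 100% viability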). The following applies: SKBR3 Her2 protein level, 18-24 h, measured here: SKBR3 viability, ATP luminescence, at 10 µM.
Test [2] deals with Receptor tyrosine-protein kinase erbB-2 (Homo sapiens) (UniProt P04626). The description is as above. The following applies: 18-24 h, at 10 µM, stronger effect = lower value.
Sequence of Receptor tyrosine-protein kinase erbB-2 (Homo sapiens) (P04626 whole entry, looked up): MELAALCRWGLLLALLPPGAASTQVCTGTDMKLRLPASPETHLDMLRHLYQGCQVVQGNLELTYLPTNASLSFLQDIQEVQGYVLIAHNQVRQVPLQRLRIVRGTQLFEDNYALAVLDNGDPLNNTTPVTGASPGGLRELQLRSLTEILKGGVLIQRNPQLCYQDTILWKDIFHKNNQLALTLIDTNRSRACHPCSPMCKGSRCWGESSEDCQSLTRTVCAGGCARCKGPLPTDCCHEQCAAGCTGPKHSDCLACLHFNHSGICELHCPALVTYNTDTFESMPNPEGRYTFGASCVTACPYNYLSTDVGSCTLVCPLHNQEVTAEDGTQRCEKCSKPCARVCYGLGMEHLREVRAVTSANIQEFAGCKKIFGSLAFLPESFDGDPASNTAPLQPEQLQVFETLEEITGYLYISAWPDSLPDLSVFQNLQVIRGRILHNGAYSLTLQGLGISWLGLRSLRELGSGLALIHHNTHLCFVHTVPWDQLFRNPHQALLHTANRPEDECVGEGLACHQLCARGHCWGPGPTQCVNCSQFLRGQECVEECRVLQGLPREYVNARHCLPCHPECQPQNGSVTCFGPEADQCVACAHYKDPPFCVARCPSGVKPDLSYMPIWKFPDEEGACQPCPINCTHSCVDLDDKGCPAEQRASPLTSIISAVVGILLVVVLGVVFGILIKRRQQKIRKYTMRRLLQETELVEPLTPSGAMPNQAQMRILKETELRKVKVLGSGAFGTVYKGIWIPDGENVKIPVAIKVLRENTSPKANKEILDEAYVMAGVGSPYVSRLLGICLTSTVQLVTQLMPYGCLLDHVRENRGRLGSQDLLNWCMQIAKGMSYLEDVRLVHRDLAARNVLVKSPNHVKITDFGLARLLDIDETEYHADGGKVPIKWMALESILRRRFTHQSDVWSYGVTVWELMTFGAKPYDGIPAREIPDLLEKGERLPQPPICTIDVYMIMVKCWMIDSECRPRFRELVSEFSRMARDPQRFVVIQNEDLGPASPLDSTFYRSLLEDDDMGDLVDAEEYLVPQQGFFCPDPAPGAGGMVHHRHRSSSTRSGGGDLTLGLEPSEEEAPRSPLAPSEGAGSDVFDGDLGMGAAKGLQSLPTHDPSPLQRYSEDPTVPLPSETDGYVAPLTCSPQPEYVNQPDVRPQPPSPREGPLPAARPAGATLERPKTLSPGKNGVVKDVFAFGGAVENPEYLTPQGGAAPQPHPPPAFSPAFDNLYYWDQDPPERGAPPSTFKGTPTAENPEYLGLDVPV
The nature of test [3]: reduced viability of SK-BR-3 breast cancer cells – cell-based, 24 h, human, pilot screen (AID 572;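 active = viability at or below 10% of carrier control in both of two separate runs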;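 note: compound exposure lasted between 18 and 24 h rather than exactly 24 h; 100% = carrier-treated control wells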). The following applies: SK-BR-3 viability, CellTiter-Glo luminescence, at 10 µM, stronger effect = lower value.
The nature of test [4]: HUVEC growth inhibition – cell-based, human, primary screen (AID 575;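 active = viability at or below 30% in both replicate assays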;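 note: 100% = median of untreated cell wells with 0.1% DMSO on each plate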). The following applies: HUVEC proliferation, CellTiter-Glo luminescence, 72 h; at 10 µM; stronger effect = lower value.
A short description of test [5]: H69AR cell proliferation blockers – human, duplicate replicates, primary screen (AID 580;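 active = viability at or under a set limit in both replicates, limit being median viability minus 3 SD, cut at about 48% in these data, passing the limit was not always enough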;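 note: 100% = mean luminescence of untreated wells and 0% = no signal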). The following applies: H69AR lung tumor cells viability, ATP luminescence, 72 h; at 10 µM; stronger effect = lower value.
Test [6] in a line: MRP1 drug-resistance reversers in H69AR cells – cell-based, doxorubicin co-treatment, pilot screen (AID 601;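 active = viability loss from added drug above about 55%, and viability with drug at most 40%, in both replicates, limit read from the data, passing the limit was not always enough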). To be noted: CellTiter-Glo, 72 h, at 10 µM; for differential viability (reversal): stronger effect = higher value.
The nature of test [7]: yeast transport mutant growth inhibition pilot in 384-well plates, post-Golgi transport modulator project (AID 636; in the data active = inhibition above about 31%). The following applies: absorbance 615 nm, about 18 h, stronger effect = higher value.
Test [8] in a line: growth suppression of yeast trafficking mutant, preliminary HTS, modulators of trafficking downstream of Golgi apparatus project, 1536-format plate, OD 615 nm (AID 637; in the data active = inhibition above about 30%). The following applies: yeast transport mutant growth, absorbance 615 nm, 18 h; stronger effect = higher value.
Test [9] in a line: S. cerevisiae growth inhibition in permissive medium (OD615), pilot counter-assay for S. cerevisiae lifespan shortening project, permissive growth control (AID 705;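 active = growth inhibition above 25% in both replicates, a cutoff set 3 SD above the mean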). To be noted: OD615, 24 h, at 10 µM, stronger effect = higher value.
Test [10] can be described thus: S. cerevisiae growth inhibition in restrictive medium, OD615, pilot screen, restrictive growth control, yeast lifespan reduction project (AID 706;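 active = growth inhibition above a set limit, 3 SD over mean compound inhibition, in both replicates, cut at about 43% in these data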;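 note: modified DeaD lifespan yeast strain shifted to restrictive glucose medium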). To be noted: OD615, 48 h, at 10 µM, stronger effect = higher value.
Test [11] is described as follows: doxorubicin toxicity protection in MRP-1 cells – H69AR cells, CellTiter-Glo, duplicate, MRP-1 activator project, pilot screen (AID 807;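 active = viability increase at or above a cutoff of the median across tested compounds plus 3 SD, cut at about 8.5% in these data, passing the limit was not always enough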;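 note: compound pretreatment 18-22 h then 72 h combined with doxorubicin; 0% = doxorubicin alone and 100% = vehicle without doxorubicin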). To be noted: H69AR viability with doxorubicin, CellTiter-Glo luminescence; at 10 µM; stronger effect = higher value.
Test [12] can be described thus: viability of HCT116 without oncogenic beta-catenin – human colon tumor cells, pilot screen (AID 823).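 Note: 0% = wells killed by 20 µM Hyamine and 100% = untreated DMSO cell wells.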 The following applies: HCT116 beta-catenin knockout viability, CellTiter-Glo, 60 h; at 10 µM; stronger effect = lower value.
Test [13] can be described thus: viability of PTEN-null HCT116 cells – cell-based, HCT116 clonal line, CellTiter-Glo, pilot screen (AID 824;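 active = viability at or below 27.92% in each of two runs, the all-compound median minus 4 SD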;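 note: 0% = 20 µM Hyamine control and 100% = vehicle cell control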). The following applies: HCT116 PTEN-deleted viability, 60 h, at 10 µM, stronger effect = lower value.
The nature of test [14]: RAM pathway blockade in budding yeast – dse1pr::URA3 reporter, 5-FOA selection, pilot screen (AID 869;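 active = inhibition over a set limit, the all-compound mean plus 3 SD, in both replicate runs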;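 note: 0% = DMSO wells with no growth and 100% = 10 µM 1-NA-PP1 with full growth; RAM network block rescues cells from 5-FOA so hits raise OD615 growth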). The following applies: S. cerevisiae dse1pr::URA3 5-FOA growth, OD615, 2 d; at 10 µM; stronger effect = higher value; strain carries analog-sensitive mutant Cbk1 kinase.
The nature of test [15]: RAM signaling pathway blockade in yeast – S. cerevisiae, Pdr1DBD-CYC8 efflux-inhibited sensitized strain, primary screen (AID 1298;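 active = RAM network inhibition above 8.4% in each of two replicates, 3 SD over the compound average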;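 note: 0% = DMSO untreated cells without growth and 100% = 10 µM 1-NA-PP1 full growth; higher means more yeast growth rescued from 5-FOA killing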). To be noted: S. cerevisiae cbk1-as DSE1-URA3 strain, 5-FOA growth OD615, 2 d; at 50 µM; stronger effect = higher value.
Where [16] appears, read: H69AR cells + 2 uM doxorubicin, measured here: viability with 2 uM doxorubicin, stronger effect = lower value.
Where [17] appears, read: H69AR cells, compound alone cytotoxicity.

For `CC(C(=O)N1CC2(C)CC1CC(C)(C)C2)N1C(=O)c2ccccc2C1=O` (stereo not given), the viability is 84% in test [1]; 84% (inactive) in test [3]; 101% (inactive) in test [4]; 98.1% (inactive) in test [5]; 81.3% in test [6] (setting [16]); 98.1% in test [6] (setting [17]). Further, the viability in test [12] is 82.1% (inactive); in [13], 83.5% (inactive). The Her2 level in test [2] was 101% (inactive). For the same compound, the differential viability (reversal) in test [6] (H69AR cells + 2 uM doxorubicin) was 16.8% (inactive). Besides, the inhibition was -7.07% (inactive) in test [7], 0.32% (inactive) in test [8] and 0.545% (inactive) in test [14]. Besides, the growth inhibition in [9] is -13.3% (inactive); in test [10] it was -0.265% (inactive). In test [11], the viability increase was -3.98% (inactive). The RAM network inhibition in [15] was 4.35% (inactive).

Regarding `COc1ccc(NC(=O)CSc2nnc(-c3ccccc3)n2N)cc1`, the viability is 97.5% in [1]; 97.5% (inactive) in test [3]; 94.7% (inactive) in test [4]; 93.6% (inactive) in test [5]; 76.4% in test [6] (setting [16]); 93.6% in test [6] (setting [17]). The viability in test [12] is 101% (inactive); in test [13], 108% (inactive). Also, in [2], the Her2 level is 87.5% (inactive). The differential viability (reversal) in test [6] (H69AR cells + 2 uM doxorubicin) is 17.2% (inactive). In addition, the inhibition in test [7] is -7.87% (inactive); in [8] it was -0.16% (inactive); in test [14], 1.12% (inactive). In addition, the growth inhibition is 0.265% (inactive) in test [9] and 3.57% (inactive) in test [10]. Besides, the viability increase in test [11] is 0.58% (inactive). Further, the RAM network inhibition in test [15] was 3.84% (inactive).

On to `CC1Cc2nc(SCC(=O)N3CCCc4ccccc43)n(C)c(=O)c2S1` (stereo not given), for which the viability was 97% in test [1]; 97% (inactive) in test [3]; 84.8% (inactive) in [4]; 72% (inactive) in test [5]; 51.2% in test [6] (setting [16]); 72% in [6] (setting [17]). Besides, the results for the viability in test [12] and in test [13] were 76.1% (inactive) and 73.4% (inactive), respectively. In addition, in test [2], the Her2 level was 91% (inactive). Besides, the differential viability (reversal) in test [6] (H69AR cells + 2 uM doxorubicin) was 20.9% (inactive). For the same compound, the figures for the inhibition in test [7], in test [8] and in [14] were -4.27% (inactive), 0.33% (inactive) and 3.17% (inactive), respectively. Moreover, the growth inhibition in [9] is -5.25% (inactive); in [10] it was -9.97% (inactive). Further, the viability increase in test [11] was -3.51% (inactive). Moreover, the RAM network inhibition in test [15] is 6.46% (inactive).

As for `Cc1cc2ccccc2n1CCNC(=O)C1CC1`, the viability in test [1] is 89.5%; in test [3], 89.5% (inactive); in test [4], 89.8% (inactive); in test [5], 88.1% (inactive); in test [6] (setting [16]), 93.6%; in [6] (setting [17]) it was 88.1%. The viability is 98.3% (inactive) in test [12] and 101% (inactive) in [13]. The Her2 level in test [2] was 81% (inactive). In addition, in [6] (H69AR cells + 2 uM doxorubicin), the differential viability (reversal) was -5.55% (inactive). Further, the results for the inhibition in test [7], in test [8] and in test [14] were -4.8% (inactive), 4.67% (inactive) and 0.66% (inactive), respectively. Further, the growth inhibition is -2.51% (inactive) in test [9] and 1.02% (inactive) in [10]. The viability increase in test [11] was -0.53% (inactive). In addition, the RAM network inhibition in test [15] was 2.78% (inactive).

As to `O=C(OCCN=C1NS(=O)(=O)c2ccccc21)C1CC(=O)N(c2ccc(Cl)cc2)C1` (stereo not given), the viability in test [1] was 114%; in test [3], 114% (inactive); in test [4], 106% (inactive); in [5], 93.2% (inactive); in test [6] (setting [16]) it was 87.4%; in test [6] (setting [17]) it was 93.2%. Also, the viability in test [12] is 107% (inactive); in test [13], 101% (inactive). Moreover, the Her2 level in test [2] is 99.5% (inactive). Also, in test [6] (H69AR cells + 2 uM doxorubicin), the differential viability (reversal) is 5.78% (inactive). Further, the inhibition in [7] is -3.25% (inactive); in [8] it was -1.67% (inactive); in [14], 0.695% (inactive). For the same compound, the results for the growth inhibition in test [9] and in test [10] were 6.61% (inactive) and -8.43% (inactive), respectively. For the same compound, the viability increase in test [11] was -0.51% (inactive). In addition, in test [15], the RAM network inhibition is -0.53% (inactive).
